PostGolgi yeast: phenotypic screen on post-Golgi transport, primary screen; AID 739, 2007; post-Golgi transport phenotypic cell assay; inhibition, % at 10 µM; 98,000 compounds, 0.9% hits;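 note: yeast cells grown in 1536-well plates; yeast grown about 18 h at 30C before absorbance read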
PLAP act: PLAP enzyme activators, biochemical, luminescence, HTS; Alkaline phosphatase, placental type (Homo sapiens), P05187; purified PLAP enzyme, luminescent substrate read-out; active compounds read high; activation fold at 20 µM; 96,000 compounds, 1.2% hits; AID 696, 2007; in the data active = activation fold above about 2
PostGolgi ctrl: growth inhibition of yeast control strain, primary screen, counter-screen for post-Golgi transport modulator project; inhibition, % at 10 µM; efflux-deficient yeast background strain, growth absorbance A615, 16 h; 98,000 compounds, 5% hits
DAT uptake mod: changed hDAT dopamine uptake under cocaine IC80, either direction, primary screen, cocaine antagonist project, cell-based, LLC-PK1 hDAT, [14C]-dopamine uptake, MLSMR; B-score at 10 µM; 110,000 compounds, 1.3% hits; Sodium-dependent dopamine transporter (Homo sapiens), Q01959; LLC-PK1 hDAT cells, [14C]-dopamine uptake with cocaine IC80; actives deviate in either direction;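 active = Z score or B-score, a plate-position-corrected score, falls beyond the plate's 99.7% confidence bounds, in either direction; inactive = both scores lie inside the 99.7% bounds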;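 note: scored against the spread of the other compound wells on the same plate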
Target sequence (Q01959 whole entry, looked up): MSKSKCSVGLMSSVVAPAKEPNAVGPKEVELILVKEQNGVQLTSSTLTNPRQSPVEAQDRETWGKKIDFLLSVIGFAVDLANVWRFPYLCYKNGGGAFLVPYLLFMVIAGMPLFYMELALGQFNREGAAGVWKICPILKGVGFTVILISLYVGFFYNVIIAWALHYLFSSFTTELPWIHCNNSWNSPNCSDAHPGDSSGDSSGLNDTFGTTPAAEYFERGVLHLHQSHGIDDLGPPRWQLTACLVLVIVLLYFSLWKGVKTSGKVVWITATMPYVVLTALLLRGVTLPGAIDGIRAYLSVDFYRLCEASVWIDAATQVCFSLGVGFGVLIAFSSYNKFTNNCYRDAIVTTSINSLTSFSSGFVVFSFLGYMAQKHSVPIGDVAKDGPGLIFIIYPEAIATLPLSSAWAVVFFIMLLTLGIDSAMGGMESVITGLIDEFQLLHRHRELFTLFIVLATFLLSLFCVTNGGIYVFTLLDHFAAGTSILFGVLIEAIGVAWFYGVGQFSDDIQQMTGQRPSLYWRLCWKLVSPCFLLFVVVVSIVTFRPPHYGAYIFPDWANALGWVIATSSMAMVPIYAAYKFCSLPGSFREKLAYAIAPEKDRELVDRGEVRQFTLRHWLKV
Cav32 inh: Cav3.2 calcium influx blockers – cell-based, Fluo-4 calcium fluorescence, FDSS, MLSMR library, primary screen; B-score at 10 µM; Cav3.2-expressing cells; active compounds read low; 100,000 compounds, 4% hits; AID 449739, 2010; Voltage-dependent T-type calcium channel subunit alpha-1H (Homo sapiens), O95180;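 active = single-dose well whose peak fluorescence ratio is a statistical outlier from its plate by either plate-standardised score or position-corrected B-score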
Starred values were filed as active, the others as inactive; . = no result shown. Compounds with a hit are over-represented: about 9.6% of the library has one in this group of screens. Cut-off read from the data, not from the text of the source, unless noted: active = inhibition above about 30%; inactive = the rest.

SMILES | PostGolgi yeast | PLAP act | PostGolgi ctrl | DAT uptake mod | Cav32 inh
O=C1c2ccccc2C(=O)C1c1nccc2ccccc12 | 3.5 | 0.8 | 61.4* | -1.64 | -0.956
O=C(Nc1cc(Cl)ccc1Cl)c1ccc(OC(=O)c2ccco2)cc1 | 5.5 | 0.7 | 6.1 | -0.898 | -0.208
CCn1c(=O)c(C(=O)Nn2c(C)nc3ccccc3c2=O)c(O)c2ccccc21 | 5.6 | 1.4 | 21.4 | 0.0597 | -6.15*
COc1ccccc1OCC(=O)NC1CCCCCC1 | 3.2 | 1 | 18.1 | 0.0908 | 1.94
COc1ccc(N(CC(=O)NCCSCc2c(F)cccc2Cl)S(C)(=O)=O)cc1OC | 2.2 | 0.9 | -3.6 | -1.2 | 0.534
CC1CN(S(=O)(=O)c2ccc(Cl)c(C(F)(F)F)c2)CC(C)O1 (stereo not given) | -1.9 | 1.1 | -0.3 | -0.197 | -0.799
O=C(NC1CC1)C1CCN(c2ncnc3c2sc2cccc(F)c23)CC1 | 1.3 | 1.7 | 27.6 | 1.06 | 2.51
COc1cc(Br)cc2cc(C(=O)N3CCCCC3C)c(=O)oc12 (stereo not given) | -2.0 | 0.9 | 9.1 | 0.501 | 0.187
Cc1ccc(-c2nnn(CC(=O)N(c3ccc(F)cc3)C(C(=O)NC3CCCC3)c3ccco3)n2)o1 (stereo not given) | 0.7 | 1.1 | -4.3 | 0.381 | 0.04
CCOC(=O)c1ccccc1-c1csc(NS(=O)(=O)c2ccc(Cl)cc2)n1 | 5.9 | 1.2 | 12.4 | -4.8* | -9.16*
CCCCCCCCNC(C)C(O)c1ccc(SC(C)C)cc1 (stereo not given) | . | . | . | -0.0105 | -4.45*
COC(=O)CNS(=O)(=O)c1ccc(C)cc1 | -5.7 | 0.9 | -2.4 | 0.837 | -0.0868
COc1ccc(OC)c(C2C(C(=O)Nc3nc4ccccc4s3)=C(C)NC3=C2C(=O)CCC3)c1 (stereo not given) | -1.4 | 1.1 | 16.9 | 2.45 | -7.49*
O=C(c1ccc(Cl)cc1)N1CCC(O)(CSc2ccc(Cl)cc2Cl)CC1 | 14.9 | 1.6 | 93.5* | 0.871 | -2.1
O=C(NNC(=O)[C@@H]1CCCC[C@@H]1C(=O)O)c1cccs1 | . | . | . | 0.0423 | -0.0158
O=C(NCc1cccs1)c1cnc2sccn2c1=O | -4.4 | 1 | 7.1 | 0.0315 | .
COCC(C)NC(=O)C1CC(c2cccc(Br)c2)=NO1 (stereo not given) | -7.4 | 1 | -10.4 | 2.25 | 0.189
O=C(Nc1ccncc1)c1cccs1 | 15.0 | 0.9 | 0.3 | 0.908 | 0.686
Cc1cc(NC(=O)CSc2ncn(-c3ccccc3)n2)no1 | 7.7 | 1 | 33.2* | -0.58 | 0.499
CN(Cc1ccccc1)c1oc(-c2ccco2)nc1C#N | 7.8 | 0.9 | 10.8 | 0.777 | -4.19*
CCOC(=O)C1=C(N)c2ccccc2CC1C(C)C (stereo not given) | -1.4 | 0.4 | 11.0 | -0.836 | .
CCNC1=C(Cl)C(=O)c2ccccc2C1=O | 10.4 | 0.8 | 14.8 | 0.00936 | 1.38
Nc1ccccc1-c1nnc(SCc2ccccc2Cl)[nH]c1=O | -7.0 | 1.4 | 37.5* | -0.555 | -0.566
CC(C)OC(=O)[C@H]1[C@H](c2ccc(Cl)cc2)[C@@](C#N)(C(N)=O)[C@@H]2C=CC(C(N)=O)=CN21 | -6.8 | 1.1 | -0.3 | 0.364 | -0.54
CCOC(=O)/C=c1\s/c(=C\c2c(OC)ccc3ccccc23)c(=O)n1CC(=O)NCC1CCCO1 (stereo not given) | -3.7 | 1.4 | 19.4 | -0.0105 | -5.68*
SMILES | PostGolgi yeast | PLAP act | PostGolgi ctrl | DAT uptake mod | Cav32 inh
Cc1cc(C(=O)CSc2nnc(C3COc4ccccc4O3)n2C)c(C)n1-c1ccc(F)cc1 (stereo not given) | 4.5 | 1.2 | 29.9 | -0.0783 | -7.92*
OC(CNCc1ccc(F)cc1)(c1ccc(F)cc1)c1ccc(F)cc1 | -13.1 | 0.7 | -7.7 | 1.08 | -4.17*
NC(=S)N/N=C/c1ccc(-c2ccc(Cl)c(Cl)c2)o1 | 66.8* | 0.9 | 81.3* | -0.0306 | -0.076
Oc1ccc(/C=C/c2nc(-c3ccccc3O)n(-c3ccccc3)n2)cc1 | 6.6 | 1 | 38.0* | 0.575 | -0.204
Cc1cccc(N2CC3=C(C2=O)C(c2ccccc2)NC(=O)N3C)c1 (stereo not given) | -2.6 | 1 | 10.0 | 0.261 | 1.41
COc1ccccc1N1CCN(CC(=O)Nc2cc(F)ccc2C)CC1 | -2.9 | 1.5 | -0.9 | -1.01 | -3.75
O=C(/C=C/c1ccco1)NC(=S)Nc1ccc(Cl)cn1 | -4.2 | 1 | 12.9 | -0.782 | -0.0544
CCn1c(=O)c2ccccc2n2c(SCC(=O)NCc3cccs3)nnc12 | 5.7 | 1.1 | -0.3 | 0.302 | 0.661
C/C(=N/Oc1nc(C)cc(C)n1)c1ccc(F)cc1 | -1.3 | 1 | 22.8 | 0.106 | 0.581
CCc1cc(=O)oc2cc(C)c(CN3CCCC(C)C3)c(O)c12 (stereo not given) | 33.3* | 1.4 | 0.5 | -0.204 | 0.0356
Cc1cccc2cc(CN(Cc3cccs3)C3(c4nnnn4C4CCCC4)CCCC3)c(=O)[nH]c12 | -6.1 | 1.4 | 3.0 | 0.667 | 0.387
COc1ccccc1OCCCn1cc(C#N)c2ccccc21 | -5.0 | 0.9 | 23.9 | -1.37 | -4.45*
Cc1cc(C)cc(Oc2ncnc3c2ncn3Cc2c(Cl)cccc2Cl)c1 | -1.0 | 1.2 | 34.1* | -0.0271 | -3.91
CCOC(=O)N1CCC2(CC1)CC(=O)c1c(ccc3oc(C(=O)O)c(C)c13)O2 | 0.4 | 1.1 | 9.2 | -0.482 | -0.801
CC(C)(C)OC(=O)CNC(=O)c1[nH]cnc1C(=O)N[C@@H](CCCCNC(=O)OC(C)(C)C)C(=O)OC(C)(C)C | . | . | . | 2.81* | -0.997
COc1ccc(C(=O)COC(=O)CCn2nnc(-c3cccc(O)c3OC)n2)cc1 | -0.2 | 0.9 | 0.3 | 0.115 | -0.979
Oc1ccc2ccccc2c1C=Nc1cc(C(F)(F)F)ccc1N1CCCC1 | -2.9 | 1 | 5.2 | -0.202 | -1.59
CCN(CC(=O)Nc1cccc(OC)c1)C(=O)C1CCN(C(=O)Nc2ccccc2)CC1 | -5.5 | 1.2 | 5.8 | -0.00221 | 0.737
CCCn1nnc(NC(=O)COc2cc(C)ccc2C(C)C)n1 | 5.7 | 1.1 | -3.9 | -8.89* | -0.173
CCCC(c1nnnn1C1CCCC1)N1CCN(c2ccccc2F)CC1 (stereo not given) | 19.5 | 1.5 | 66.6* | -0.507 | -4.33
CCN1C(=O)c2cccc3c(S(=O)(=O)Nc4ccccn4)ccc1c23 | 13.8 | 1.2 | 11.5 | -0.274 | 0.403
Cc1nc(NCc2ccc3c(c2)OCO3)c2oc3ccccc3c2n1 | -1.0 | . | 23.8 | 1.38 | -1.48
Cc1ccc(NS(=O)(=O)c2ccc(OCC(=O)N3CCOCC3)cc2)cc1 | 1.9 | 1.3 | 32.5* | 0.0594 | 0.341
O=C(O)C1=C[C@H](c2cccs2)C[C@H](OCc2ccc(CO)cc2)O1 | . | . | . | -1.7 | 0.336

Screens from PubChem BioAssay.
